MARV entry inh = inhibitors of Marburg virus binding or cell entry; Marburg virus pseudotyped entry inhibition, cell reporter; Potency, µM (doses to about 37.8 µM), hits mostly inhibitors; 1.8% of 300,000 active; calls by dose curve; tested in HEK293 cells
Cycloheximide cs = affects cycloheximide protein synthesis inhibition readout, counter-screen. 12% of 300,000 active. AID 2314. max response, %. cell reporter, cycloheximide protein synthesis inhibition counterscreen; in the data active = max response mostly above about 13%, no sharp cut-off; inactive = mostly below about 14%; note: read at 38.3 µM for the half of the compounds with a filed dose
LASV entry inh = Lassa virus entry inhibition; 1.2% of 300,000 active; Potency, µM (doses to about 37.9 µM), usual class: inhibitors; AID 540256; Lassa virus pseudotype entry inhibition, cell reporter; calls by dose curve; tested in HEK293 cells; note: nearly all actives have a fitted effect of over 50% in size
Pf growth 48h = inhibits P. falciparum growth in the first generation, 48 h; P. falciparum luciferase growth in erythrocytes, 48 h; Potency, µM (doses to about 28.7 µM), most hits filed as inhibitors; 5.9% of 310,000 active; AID 504832
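In quantitative HTS format, infected erythrocytes bearing luciferase-reporter parasites were treated for a single generation at 37 C. Luminescence after adding detection reagent served as the growth measure.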
Shiga inhibitor = blocks Shiga toxin action in Vero cells | Vero cells, Shiga toxin protein synthesis inhibition reporter | 9.2% of 290,000 active | inhibition, % at 38.7 µM | AID 2315; in the data active = inhibition mostly above about 28%, no sharp cut-off; inactive = mostly below about 43%
Pf growth 96h = inhibits malaria parasite growth, 96 h | P. falciparum luciferase reporter growth, 96 h | Potency, µM (highest dose often 28.7 µM), usual class: inhibitors | 6.9% of 320,000 active | AID 504834
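Delayed-death screen, second-generation endpoint: infected erythrocytes, 2% hematocrit, 0.05% parasitemia final; 96 hours at 37 C, 5% CO2; luciferase detection reagent; luminescence decrease equals reduced growth.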
A number is an active result; i = inactive; ? = inconclusive; nt = no result given; ! = a repeat was not active; [ ] = another dose, or the depositor's remark. Rows were chosen to be rich in hits. Some 19% of all compounds tested hit in one or more screens of this group. Unless noted, calls come from the whole dose curve; as a rule, active = well fitted inhibition curve with a large enough effect; inconclusive = small, poorly fitted or top-dose-only effect, or another doubt; inactive = no such curve, though single readings can be large or run the other way.

SMILES | MARV entry inh | Cycloheximide cs | LASV entry inh | Pf growth 48h | Shiga inhibitor | Pf growth 96h
O=c1[nH]c(=O)n(Cc2ccco2)c(O)c1C=NC1CCN(Cc2ccccc2)CC1 | ? | i | i | i | i | i
CCOc1ccc(-c2nnc(NC3=NCCCCC3)o2)cc1 | ? | 41 | ? | i | 73 | nt
C[C@]12c3[nH]c4cc(-c5ccco5)ccc4c3CCN1C(=O)[C@@H](CC(=O)NCc1ccco1)C[C@@H]2C(=O)N1CCOCC1 | i | nt | nt | nt | nt | nt
O=C(Nc1ccc2c(c1)OCCO2)N1CCN(c2ccc(F)cc2)CC1 | i | 38 | i | i | 35 | i
COc1cc2c(cc1OC)-c1cc(Nc3ccccc3C)nc(=O)n1CC2 | i | i | ? | i | i | i
C/C(CC(=O)Nc1ccc(Cl)cc1C(F)(F)F)=N\NC(=O)c1ccccn1 | ? | 41 | i | i | 76 | i
CCn1ccnc1CNC(=O)c1cc(COc2ccc(F)cc2F)on1 | i | i | i | ? | i | i
CC1CCN(C(=S)Nc2ccc(SC(F)F)cc2)CC1 | i | 59.1 | i | i | 63.9 | i
O=S(O)CO | nt | i | nt | nt | i | nt
COC(=O)c1[nH]c2c(c1C)C(=O)CC(c1ccc(OC)cc1)C2 (stereo not drawn) | i | i | i | nt | i | i
CC(=O)Nc1nnc(SCc2cccc(F)c2)s1 | nt | i | nt | i | 21 | i
COc1cccc(OC)c1OCCNC[C@@H]1CSc2ccccc2O1 | 25.9µM | nt | nt | nt | nt | nt
O=C1NC[C@@H](Cc2cccc3ccccc23)N(CCC23CC4CC(CC(C4)C2)C3)C1=O | nt | nt | nt | i | nt | i
CC(=O)N/N=C/C1=CCC2CC1C2(C)C (stereo not drawn) | ? | i | ? | i | i | i
C=CCNc1nnnc2c1sc1nc(N3CCOCC3)c3c(c12)CCCC3 | i | i | i | ? | i | ?
CC(Cc1ccc(Cl)cc1)N1CCC(n2nccc2NC(=O)C2CCCC2)CC1 (stereo not drawn) | nt | i | nt | 10µM | i | ?
O=C(Nc1cccc(S(=O)(=O)c2cccc(NC(=O)C3CC3)c2)c1)C1CC1 | ? | i | 21µM | ? | i | i
COc1ccc(OC)c(NC(=O)c2cc(-c3ccc(C)cc3O)n[nH]2)c1 | i | i | i | 10µM | i | nt
O=C1c2ccccc2C(=O)N1OS(=O)(=O)c1ccccc1 | i | i | i | i | i | i
CCOc1ccc(C2N(c3ccc(F)cc3)C(=O)C3CCCN32)cc1 (stereo not drawn) | nt | i | nt | nt | i | 4.1µM
CSc1ccc(/C=C2/C(=N)N3N=C(CC(=O)N4CCCC4)SC3=NC2=O)cc1 | i | i | ? | i | i | ?
CCOc1ccc(S(=O)(=O)c2cn(C)c3cc(OC)c(OC)cc3c2=O)cc1 | nt | i | nt | i | i | i
O=C(c1ccccc1)c1cccc(NC(=O)c2ccc(Br)o2)c1 | i | 39.0 | ? | ? | i | nt
CCc1ccc(NC(=O)c2cc(-c3ccc4c(c3)OCO4)on2)cc1 | i | i | i | i | i | i
CCCOc1ccc(N2C(=O)CC(SCCN)C2=O)cc1 (stereo not drawn) | i | 50 | i | i | 93 | ?
SMILES | MARV entry inh | Cycloheximide cs | LASV entry inh | Pf growth 48h | Shiga inhibitor | Pf growth 96h
Cc1ccc(-c2cc(C(=O)NN3CCOCC3)c3cc(Br)ccc3n2)o1 | i | i | i | i | i | 5.22µM
CC(=O)c1cccc(N(C(=O)Cn2nnc3ccccc32)C(C(=O)NCc2ccccc2)c2ccccn2)c1 (stereo not drawn) | i | i | i | i | i | i
CCOC(=O)c1ccc(NC(=O)CN2CCN(C(=O)c3ccco3)CC2)cc1 | ? | i | i | 9.3µM | i | i
O=C(Nc1ccc(N2CCOCC2)cc1)c1ccc2nc(-c3ccco3)c(-c3ccco3)nc2c1 | i | i | i | i | i | ?
COc1ccc(NC(=O)c2ccc(S(=O)(=O)NCc3cccnc3)cc2)cc1 | i | 9.5 | i | i | i | i
CCN(CCn1cccn1)C(=O)c1cc(COc2ccc(F)c(F)c2)on1 | ? | 30 | i | i | 50 | i
CC12CCC(C(=O)N(NC(=O)c3cccnc3)C1=O)C2(C)C (stereo not drawn) | i | i | i | i | i | i
Sc1oc(-c2ccccc2)cc1C=Nc1ccccc1 | i | 30 | i | nt | i | ?
Cc1nn(-c2ccccc2)c(C)c1C(=O)OCC(=O)Nc1ccccc1 | i | nt | i | i | nt | i
O=C(NC1CCCC1)C(c1ccncc1)N(C(=O)c1csnn1)c1ccccc1 (stereo not drawn) | ? | i | i | i | i | 5.86µM
COc1ccc(NC(=O)c2sc3ncnc(N4CCN(c5ccccn5)CC4)c3c2C)cc1Cl | nt | i | nt | 6.6µM | i | ?
CC(=O)Nc1ccc(NC(=O)CN(c2cccc(C(C)=O)c2)S(C)(=O)=O)cc1 | i | i | i | i | i | i
COc1cccc(CNC(=O)CNC(=O)N2CC(=O)Nc3ccccc32)c1 | i | i | i | i | i | ?
Cc1ccc2[nH]c3c(=O)n(N)c(C)nc3c2c1 | i | 17 | i | i | i | i
COc1ccc(-c2cn3cccnc3n2)cc1NC(=O)C1CC1 | i | i | i | i | i | 9.3µM
COc1ccc2[nH]c3c(N4CC(C)OC(C)C4)ncnc3c2c1 (stereo not drawn) | i | i | i | nt | i | ?
CC(NS(=O)(=O)c1c(N)n(C)c(=O)n(C)c1=O)c1ccccc1 (stereo not drawn) | i | 29.4 | i | i | 57.4 | i
Cc1cc(C(=O)Nc2ccc(Cl)cc2)c2ccccc2n1 | i | i | i | i | i | i
COc1ccc(-c2cn(Cc3ccc(C)cc3)nn2)cc1 | nt | 55 | nt | i | 79 | i
Cc1cccc(C(=O)NC(CC(=O)O)c2ccc(OC3CCCC3)cc2)c1[N+](=O)[O-] (stereo not drawn) | i | i | i | i | i | i
COc1ccc2c(COC(=O)c3n[nH]c4ccccc34)cc(=O)oc2c1 | i | 26 | i | i | 107 | nt
OC1COC(O)C(O)C1O (stereo not drawn) | nt | nt | nt | i | nt | i
COc1ccccc1CNC(=O)c1c[nH]c2ccc(S(=O)(=O)Nc3cc(C)cc(C)c3)cc2c1=O | nt | nt | i | nt | nt | nt
CCOC(=O)CSc1nc2cc3c(cc2cc1C)OCO3 | i | i | i | i | i | ?
CCOC(=O)C1CCCN(c2c(NCc3ccco3)c(=O)c2=O)C1 (stereo not drawn) | nt | i | nt | i | i | ?
CCCCOC(=O)/C(=C/C=C/c1ccccc1)NC(=O)c1ccccc1 | i | 48.6 | i | ? | i | i

Assay outcomes (PubChem)
